# Test results as given in the supplement of paper PMC6555819.
# What was measured:
# Assay in all cases: PBM binding z-score (relative to random genomic background probes); higher = stronger binding; sequences stand for … in GC…GCGATTGACAGCGTAGAATGAAGG
# [1] = system: FXR:RXRa (NR concentration 270 nM, RXRa partner concentration 90 nM)
# Procedure, shortened: (§1)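 Antibodies against each partner of ligand-free nuclear receptor dimers (one per run) detected binding on custom Agilent 4×180K protein-binding microarrays after 1 h incubation. The double-stranded probes had 34-nt variable regions carrying direct-repeat seeds, single-nucleotide variants, half-site ablations and random human genomic background sequences. Binding z-scores, from regression-normalized fluorescence, use the random background probes as reference.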
# [2] = system: LXRa:RXRa (NR concentration 270 nM, RXRa partner concentration 90 nM)
# Procedure, shortened: as §1
# [3] = system: LXRa homodimer (NR concentration 270 nM)
# Procedure, shortened: as §1
# [4] = system: LXRb:RXRa (NR concentration 270 nM, RXRa partner concentration 90 nM)
# Procedure, shortened: as §1
# [5] = system: LXRb homodimer (NR concentration 270 nM)
# Procedure, shortened: as §1
# [6] = system: PPARa:RXRa (NR concentration 270 nM, RXRa partner concentration 90 nM)
# Procedure, shortened: as §1
# [7] = system: PPARg:RXRa (NR concentration 180 nM, RXRa partner concentration 90 nM)
# Procedure, shortened: as §1
# [8] = system: PPARg:RXRa 270nM:90nM, anti-RXR (NR concentration 270 nM, RXRa partner concentration 90 nM)
# Procedure, shortened: as §1
# [9] = system: PPARg:RXRa 30nM:10nM, anti-RXR (NR concentration 30 nM, RXRa partner concentration 10 nM)
# Procedure, shortened: as §1
# [10] = system: PPARg:RXRa 90nM:30nM, anti-RXR (NR concentration 90 nM, RXRa partner concentration 30 nM)
# Procedure, shortened: as §1
# [11] = system: PPARg:RXRa DBDmut IVT, anti-RXR (DBD mutation: RXRa K156A/R161A, NR concentration 270 nM, RXRa partner concentration 90 nM)
# Procedure, shortened: as §1
# [12] = system: PPARg:RXRa IVT, anti-PPARg (NR concentration 270 nM, RXRa partner concentration 90 nM)
# Procedure, shortened: as §1
# [13] = system: PPARg DBDmut:RXRa IVT, anti-PPARg (DBD mutation: PPARg1 K132A/R137A, NR concentration 270 nM, RXRa partner concentration 90 nM)
# Procedure, shortened: as §1
# [14] = system: PPARg DBDmut IVT, anti-PPARg (DBD mutation: PPARg1 K132A/R137A, NR concentration 270 nM)
# Procedure, shortened: as §1
# [15] = system: PPARg homodimer (NR concentration 180 nM)
# Procedure, shortened: as §1
# [16] = system: PXR:RXRa (NR concentration 270 nM, RXRa partner concentration 90 nM)
# Procedure, shortened: as §1
# [17] = system: PXR homodimer (NR concentration 270 nM)
# Procedure, shortened: as §1
# [18] = system: RARa:RXR (NR concentration 270 nM, RXRa partner concentration 90 nM)
# Procedure, shortened: as §1
# [19] = system: RARa homodimer (NR concentration 270 nM)
# Procedure, shortened: as §1
# [20] = system: RARb:RXRa (NR concentration 270 nM, RXRa partner concentration 90 nM)
# Procedure, shortened: as §1
Sequence,PBM binding z-score [1],PBM binding z-score [2],PBM binding z-score [3],PBM binding z-score [4],PBM binding z-score [5],PBM binding z-score [6],PBM binding z-score [7],PBM binding z-score [8],PBM binding z-score [9],PBM binding z-score [10],PBM binding z-score [11],PBM binding z-score [12],PBM binding z-score [13],PBM binding z-score [14],PBM binding z-score [15],PBM binding z-score [16],PBM binding z-score [17],PBM binding z-score [18],PBM binding z-score [19],PBM binding z-score [20]
ACCATTAGTTGAGACGAGGGCAACCGATAGGTTG,0.428,0.177,3.5e-05,0.214,-0.155,0.553,0.56,-0.0707,0.0624,-0.228,0.237,0.503,0.491,-0.276,0.403,1.5,0.41,1.48,-0.14,1.18
AGAATGAGGTTATTTAGATCAGGGAATTGCGGTC,2.23,1.9,0.538,1.56,0.456,2.9,1.33,1.89,0.586,1.17,2.96,2.43,1.1,0.243,1.23,1.34,0.696,1.6,0.731,1.38
TCGAGTCGGTTAGTCGGGGCATTCAGCCAACATA,-0.133,-0.389,-0.468,0.0657,-0.884,0.295,-0.72,0.168,0.645,0.378,0.436,-0.0905,-0.814,-1.24,-0.388,-0.0849,-0.566,-0.027,-1.36,-0.00486
ACATACAGGTGATGAAGGTAACTCAGGCTATCAT,0.328,0.419,0.233,0.198,-0.055,0.484,1.06,0.534,0.477,0.425,1.27,1.16,1.17,0.566,0.36,0.132,0.441,0.745,0.688,0.588
TAGCCTATGTCATGCGGGCCAGTATAGTGTCGGC,-0.542,-0.522,-0.975,-0.937,-0.855,-0.683,0.11,-0.476,-0.612,-0.433,-0.318,0.0427,-0.339,-0.807,-1.01,-0.639,-1.13,-0.718,-1.4,0.113
AGCCAAAGTTCACTAGGTAACGTAAGATTCAGCT,4.84,4.92,2.67,2.81,0.629,4.51,5.95,5.78,3.24,5.12,2.5,4.42,0.974,0.266,2.28,3.96,2.4,2.78,0.158,4.68
